Experimental findings from ChEMBL document CHEMBL3988442, “University of Dundee, Small-Polar-MMV Screening Library” (2021) are described below.

Holding throughout (design): scale not given: direction of the effect not stated beside the values
The target in experiment [1] is Protein translocase subunit SecA (Escherichia coli (strain K12)) (UniProt P10408). Nature of the experiment: Assay to Identify E. coli SecA ATPase Inhibitors. It is filed as functional. Particulars: 30 µM.
The target in experiment [2] is T1, Ubiquitin-activating enzyme e1, putative (Leishmania donovani (strain BPK282A1)) (UniProt E9BSI1).
T1 sequence (whole entry): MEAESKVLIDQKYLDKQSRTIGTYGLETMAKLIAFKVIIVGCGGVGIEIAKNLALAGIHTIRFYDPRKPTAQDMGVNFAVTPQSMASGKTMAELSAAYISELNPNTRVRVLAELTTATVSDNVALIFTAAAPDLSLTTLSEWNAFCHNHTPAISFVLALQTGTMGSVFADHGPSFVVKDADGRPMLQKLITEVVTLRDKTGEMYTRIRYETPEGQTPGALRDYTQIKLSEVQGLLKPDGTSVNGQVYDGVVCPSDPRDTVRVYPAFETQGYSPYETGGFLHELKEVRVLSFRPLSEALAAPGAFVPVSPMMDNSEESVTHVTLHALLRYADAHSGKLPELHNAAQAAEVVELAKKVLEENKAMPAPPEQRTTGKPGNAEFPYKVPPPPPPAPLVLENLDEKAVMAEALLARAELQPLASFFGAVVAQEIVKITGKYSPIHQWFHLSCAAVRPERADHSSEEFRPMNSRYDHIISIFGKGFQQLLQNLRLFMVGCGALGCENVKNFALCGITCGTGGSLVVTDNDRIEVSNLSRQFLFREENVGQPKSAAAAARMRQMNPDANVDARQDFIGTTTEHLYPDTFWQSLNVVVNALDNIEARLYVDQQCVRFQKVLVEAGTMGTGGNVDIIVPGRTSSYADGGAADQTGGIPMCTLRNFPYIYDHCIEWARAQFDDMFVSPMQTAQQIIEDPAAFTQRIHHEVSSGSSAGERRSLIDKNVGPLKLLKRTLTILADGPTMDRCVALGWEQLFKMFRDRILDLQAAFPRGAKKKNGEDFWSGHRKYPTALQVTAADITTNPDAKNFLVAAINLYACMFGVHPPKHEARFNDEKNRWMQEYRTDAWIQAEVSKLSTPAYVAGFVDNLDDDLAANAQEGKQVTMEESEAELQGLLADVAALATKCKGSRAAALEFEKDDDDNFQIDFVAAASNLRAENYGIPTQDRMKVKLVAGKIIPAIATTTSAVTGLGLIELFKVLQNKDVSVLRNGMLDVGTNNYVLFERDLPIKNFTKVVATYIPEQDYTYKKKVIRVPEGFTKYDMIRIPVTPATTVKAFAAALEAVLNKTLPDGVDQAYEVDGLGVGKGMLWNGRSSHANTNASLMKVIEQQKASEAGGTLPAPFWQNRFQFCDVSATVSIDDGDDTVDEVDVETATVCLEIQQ
Put plainly: Leishmania donovani Ubiquitin Activating Enzyme (LdE1). Particulars: 30 µM. It is filed as functional.

In experiment [3] the target is AMP-activated protein kinase, AMPK (Homo sapiens) (UniProt P54646+O43741+P54619+Q9UGJ0+Q9Y478+Q13131+Q9UGI9). Put plainly: AMP-dependent Kinase enzyme assay. An in vitro enzyme assay that detects ADP turnover that is directly proportional to AMPK activity. This uses naive AMPK that is activated during the assay with MK-8722. It is filed as functional. The note with it: 30 µM.

The target of experiment [4] is Sialic acid-binding Ig-like lectin 9 (Homo sapiens) (UniProt Q9Y336). Nature of the experiment: Hs-Siglec9 ALPHAscreen SOP 20170721. Particulars: 10 µM.
Sialic acid-binding Ig-like lectin 9 (Homo sapiens), sequence (Q9Y336 whole entry): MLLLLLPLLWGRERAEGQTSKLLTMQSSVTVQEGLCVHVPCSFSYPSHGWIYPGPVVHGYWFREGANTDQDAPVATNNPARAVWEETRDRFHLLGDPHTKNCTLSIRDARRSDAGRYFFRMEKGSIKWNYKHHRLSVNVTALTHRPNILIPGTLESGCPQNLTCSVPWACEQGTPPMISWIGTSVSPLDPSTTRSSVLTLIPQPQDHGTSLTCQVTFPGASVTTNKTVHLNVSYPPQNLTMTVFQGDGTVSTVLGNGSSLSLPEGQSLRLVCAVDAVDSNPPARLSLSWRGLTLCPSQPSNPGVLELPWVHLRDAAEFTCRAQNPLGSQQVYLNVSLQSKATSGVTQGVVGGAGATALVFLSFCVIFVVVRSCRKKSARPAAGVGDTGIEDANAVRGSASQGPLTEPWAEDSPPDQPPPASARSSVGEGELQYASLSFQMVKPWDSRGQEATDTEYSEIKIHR
Another experiment concerns Trypanosoma cruzi. Nature of the experiment: Trypanosoma cruzi phosphomannomutase and mannose-1-phosphate guanylyltransferase assay. The class given is functional. The note with it: 10 µM.
Experiment [5] addresses T2, Arginase-2, mitochondrial (Homo sapiens) (UniProt P78540).
T2 sequence (whole entry): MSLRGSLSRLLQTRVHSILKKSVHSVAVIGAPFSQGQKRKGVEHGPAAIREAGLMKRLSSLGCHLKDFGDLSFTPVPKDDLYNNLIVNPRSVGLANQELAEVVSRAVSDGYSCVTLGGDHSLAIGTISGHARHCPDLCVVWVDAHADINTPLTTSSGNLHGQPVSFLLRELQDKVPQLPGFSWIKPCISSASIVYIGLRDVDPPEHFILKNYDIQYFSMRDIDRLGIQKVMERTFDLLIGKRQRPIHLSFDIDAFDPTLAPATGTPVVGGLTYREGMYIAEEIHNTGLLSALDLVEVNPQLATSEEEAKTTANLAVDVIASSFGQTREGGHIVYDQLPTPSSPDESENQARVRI
Nature of the experiment: in vitro enzyme assay to detect the production of urea directly proportional to the activity of Arginase II. Further: in the data most compounds retested in dose-response had high values. It is filed as functional. Particulars: 33.3 µM.

The target in experiment [6] is T3, Proteasome subunit beta (Trypanosoma cruzi) (UniProt O96673).
T3 sequence (whole entry): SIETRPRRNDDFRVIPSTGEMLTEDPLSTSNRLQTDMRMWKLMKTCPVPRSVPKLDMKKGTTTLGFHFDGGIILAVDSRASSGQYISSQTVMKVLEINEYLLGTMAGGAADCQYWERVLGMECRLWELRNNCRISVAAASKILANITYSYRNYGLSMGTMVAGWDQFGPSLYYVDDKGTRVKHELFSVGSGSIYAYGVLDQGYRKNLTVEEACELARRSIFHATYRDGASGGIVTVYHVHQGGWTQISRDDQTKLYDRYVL
Nature of the experiment: Trypanosoma cruzi proteasome chymotrypsin-like activity (TcProtChymo) assay. Further: in the data most compounds retested in dose-response had high values. It is filed as functional. The note with it: 9.37 µM.

The species named for another experiment is Homo sapiens. Nature of the experiment: To identify inhibition of the IFN signalling (Jak-Stat) pathway via expression of an eGFP reporter gene under the control of an IFN-stimulated response element (ISRE) containing MxA promoter. Particulars: 30 µM. The class given is functional.
Experiment [7] addresses T4, Tyrosyl-tRNA synthetase, putative (Trypanosoma cruzi (strain CL Brener)) (UniProt Q4DSP6).
T4 sequence (whole entry): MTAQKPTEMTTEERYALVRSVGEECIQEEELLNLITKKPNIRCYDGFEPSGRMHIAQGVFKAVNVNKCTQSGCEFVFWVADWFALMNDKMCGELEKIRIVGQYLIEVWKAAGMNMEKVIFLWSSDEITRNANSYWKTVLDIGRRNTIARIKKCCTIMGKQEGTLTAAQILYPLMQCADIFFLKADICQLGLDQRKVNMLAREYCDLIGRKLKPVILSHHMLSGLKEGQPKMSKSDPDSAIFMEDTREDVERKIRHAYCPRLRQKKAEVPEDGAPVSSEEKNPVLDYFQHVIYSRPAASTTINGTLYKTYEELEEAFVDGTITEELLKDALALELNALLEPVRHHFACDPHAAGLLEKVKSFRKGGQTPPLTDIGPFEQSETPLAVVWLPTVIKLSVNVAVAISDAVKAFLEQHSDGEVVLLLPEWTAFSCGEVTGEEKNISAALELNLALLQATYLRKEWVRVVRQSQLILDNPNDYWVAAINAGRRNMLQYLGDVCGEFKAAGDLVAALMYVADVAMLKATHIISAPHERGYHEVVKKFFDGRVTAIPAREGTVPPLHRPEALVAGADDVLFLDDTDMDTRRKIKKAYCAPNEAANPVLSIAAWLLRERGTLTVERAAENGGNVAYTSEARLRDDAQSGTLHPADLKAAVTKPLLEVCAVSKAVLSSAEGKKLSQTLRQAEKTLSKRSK
Nature of the experiment: Trypanosoma cruzi tyrosyl tRNA synthetase (TcYRS) _High Tyrosine SOP. Further: in the data most compounds retested in dose-response had high values. The note with it: 30 µM. The class given is functional.

For experiment [8], the target named is T4, Tyrosyl-tRNA synthetase, putative (Trypanosoma cruzi (strain CL Brener)). Nature of the experiment: Trypanosoma cruzi tyrosyl tRNA synthetase (TcYRS) SOP. The class given is functional. The note with it: 30 µM.
Experiment [9] concerns the target Chromo domain-containing protein 1 (Saccharomyces cerevisiae (strain ATCC 204508 / S288c) (Baker's yeast)) (UniProt P32657). Nature of the experiment: ScCHD-1 Enzyme Inhibition Assay. Further: in the data most compounds retested in dose-response had high values. The class given is functional. Particulars: 30 µM.

For some assays here: Entries with a potency or affinity are not part of this list.

Protein translocase subunit SecA (Escherichia coli (strain K12)), sequence (P10408 whole entry): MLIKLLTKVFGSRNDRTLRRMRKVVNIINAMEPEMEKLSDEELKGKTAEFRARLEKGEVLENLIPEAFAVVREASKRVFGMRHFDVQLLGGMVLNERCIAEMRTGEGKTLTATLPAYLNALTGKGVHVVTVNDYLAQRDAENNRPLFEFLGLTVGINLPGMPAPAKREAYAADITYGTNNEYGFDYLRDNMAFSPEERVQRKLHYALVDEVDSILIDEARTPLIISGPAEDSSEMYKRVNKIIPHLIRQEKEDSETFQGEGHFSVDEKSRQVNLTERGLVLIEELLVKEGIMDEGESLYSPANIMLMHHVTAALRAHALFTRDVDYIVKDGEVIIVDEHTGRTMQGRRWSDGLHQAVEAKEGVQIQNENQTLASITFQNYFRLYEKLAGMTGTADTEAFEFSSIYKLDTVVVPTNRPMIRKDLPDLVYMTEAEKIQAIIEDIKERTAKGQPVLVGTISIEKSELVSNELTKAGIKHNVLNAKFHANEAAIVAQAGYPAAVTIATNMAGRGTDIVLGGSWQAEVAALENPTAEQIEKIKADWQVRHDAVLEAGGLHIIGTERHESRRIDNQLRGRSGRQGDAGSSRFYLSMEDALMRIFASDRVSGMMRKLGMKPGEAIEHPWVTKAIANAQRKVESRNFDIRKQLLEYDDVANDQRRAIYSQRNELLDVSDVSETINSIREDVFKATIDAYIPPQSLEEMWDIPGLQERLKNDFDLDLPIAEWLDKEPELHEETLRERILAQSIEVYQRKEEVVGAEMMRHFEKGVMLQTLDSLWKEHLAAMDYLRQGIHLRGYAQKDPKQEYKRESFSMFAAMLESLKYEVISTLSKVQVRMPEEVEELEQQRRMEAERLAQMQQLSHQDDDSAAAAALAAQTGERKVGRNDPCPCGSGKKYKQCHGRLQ
Chromo domain-containing protein 1 (Saccharomyces cerevisiae (strain ATCC 204508 / S288c) (Baker's yeast)), sequence (P32657 whole entry, the tested form may be a part): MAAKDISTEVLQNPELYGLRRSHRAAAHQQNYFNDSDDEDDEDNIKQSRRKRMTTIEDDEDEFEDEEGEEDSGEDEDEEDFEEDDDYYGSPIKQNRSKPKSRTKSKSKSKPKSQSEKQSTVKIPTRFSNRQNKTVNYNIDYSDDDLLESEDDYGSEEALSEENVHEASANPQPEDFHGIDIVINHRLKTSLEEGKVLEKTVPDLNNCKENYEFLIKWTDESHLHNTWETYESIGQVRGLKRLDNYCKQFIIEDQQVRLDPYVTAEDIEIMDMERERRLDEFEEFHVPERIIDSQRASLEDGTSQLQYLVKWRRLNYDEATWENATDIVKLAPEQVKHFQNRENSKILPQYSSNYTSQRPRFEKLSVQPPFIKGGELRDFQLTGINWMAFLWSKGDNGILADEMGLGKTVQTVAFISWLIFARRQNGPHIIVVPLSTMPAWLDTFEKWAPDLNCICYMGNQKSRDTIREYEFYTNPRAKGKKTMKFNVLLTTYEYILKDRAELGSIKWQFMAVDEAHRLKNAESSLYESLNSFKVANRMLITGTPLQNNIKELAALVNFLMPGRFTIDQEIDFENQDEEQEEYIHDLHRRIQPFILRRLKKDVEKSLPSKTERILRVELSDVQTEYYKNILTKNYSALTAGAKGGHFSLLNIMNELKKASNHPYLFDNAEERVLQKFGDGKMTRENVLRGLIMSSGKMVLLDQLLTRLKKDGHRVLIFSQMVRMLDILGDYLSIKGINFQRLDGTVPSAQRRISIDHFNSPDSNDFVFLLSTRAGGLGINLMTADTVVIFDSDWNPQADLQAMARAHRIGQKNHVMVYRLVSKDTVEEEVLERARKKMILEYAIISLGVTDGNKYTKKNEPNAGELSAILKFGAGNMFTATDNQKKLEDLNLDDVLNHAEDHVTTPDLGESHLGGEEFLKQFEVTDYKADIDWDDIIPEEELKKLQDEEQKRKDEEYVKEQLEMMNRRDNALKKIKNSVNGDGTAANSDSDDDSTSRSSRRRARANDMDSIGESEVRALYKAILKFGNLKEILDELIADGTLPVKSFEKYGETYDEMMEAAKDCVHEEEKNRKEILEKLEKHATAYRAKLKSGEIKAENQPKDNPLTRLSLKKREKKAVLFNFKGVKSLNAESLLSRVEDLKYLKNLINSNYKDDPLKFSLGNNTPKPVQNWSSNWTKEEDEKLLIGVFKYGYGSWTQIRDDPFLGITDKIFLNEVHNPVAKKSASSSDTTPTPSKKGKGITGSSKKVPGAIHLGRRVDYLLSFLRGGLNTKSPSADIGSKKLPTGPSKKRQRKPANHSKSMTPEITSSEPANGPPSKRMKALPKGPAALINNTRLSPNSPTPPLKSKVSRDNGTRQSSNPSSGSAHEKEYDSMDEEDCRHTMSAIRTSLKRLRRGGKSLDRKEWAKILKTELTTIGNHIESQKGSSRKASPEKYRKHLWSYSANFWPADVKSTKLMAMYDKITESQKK

With `CC(C)c1nnc2ccc(N3CCC(C(N)=O)CC3)nn12`, the Percent Effect in experiment [1] was -7.89%; in experiment [2] it was 1.33%; in [3], 11.2%; in experiment [4] it was 0.782%; in the experiment on Trypanosoma cruzi, -4.52%; in experiment [5] it was -8.63%. The Percent Effect is 3.14% in [6]; -2.58% in the experiment filed under Homo sapiens; -1.06% in experiment [7]; 0% in experiment [8]; -7.68% in experiment [9].
In the case of `CN(C)Cc1ccnc(C2CCCN2Cc2ccncc2)n1` (stereo not given), the Percent Effect in experiment [1] was -4.54%; in [2], 9.46%; in [3] it was -5.08%; in [4], 2.14%; with Trypanosoma cruzi it was 6.72%; in experiment [5] it was -4.41%. In addition, the Percent Effect in experiment [6] was 4.21%; in the experiment listed under Homo sapiens it was 7.82%; in experiment [7], 3.23%; in experiment [8], 11.7%; in experiment [9], -20.6%.
As to `O=C([C@@H]1C[C@@H]2CCN(CCc3ccccc3)C[C@H]2O1)N1CCCC1`, the Percent Effect in experiment [1] is 1.08%; in experiment [2] it was 8%; in experiment [3] it was 15%; in experiment [4] it was -9.77%; with Trypanosoma cruzi it was -7.09%; in experiment [5], 8.62%. The Percent Effect in experiment [6] was 14.7%; in the experiment filed under Homo sapiens it was -9.49%; in [7], 4.25%; in [8], 8.97%; in [9], 0.575%.
Consider `Cc1nc(NCc2cccnc2)c2c(n1)c(C)nn2C`, for which the Percent Effect was 0.594% in experiment [1]; 7.79% in experiment [2]; 5.87% in experiment [3]; 8.94% in experiment [4]; 2.85% in the experiment with Trypanosoma cruzi; -12.4% in experiment [5]. Also, the Percent Effect in [6] was 7.99%; in the experiment filed under Homo sapiens it was 31%; in [7], 6.45%; in [8], 18.5%; in experiment [9], -2.21%.
Regarding `Cc1nc(C)c(CC(=O)Nc2nnc(C)s2)c(=O)[nH]1`, the Percent Effect is -0.0632% in experiment [1]; -13.2% in experiment [2]; -1.32% in experiment [3]; 2.92% in experiment [4]; 2.82% in the experiment on Trypanosoma cruzi; 1.15% in experiment [5]. Moreover, the Percent Effect in [6] is 7.85%; in the experiment listed under Homo sapiens, 0.477%; in experiment [7], 4.41%; in experiment [8], 21.9%; in [9], -10.9%.
With `COC(=O)C(NC(=O)c1ccco1)c1cc(F)ccc1F` (stereo not given), the Percent Effect was -3.29% in experiment [1]; 5.2% in experiment [2]; 19.7% in experiment [3]; 11.4% in experiment [4]; 6.93% in the experiment on Trypanosoma cruzi; -0.712% in [5]. For the same molecule, the Percent Effect was 9.46% in experiment [6]; -16.9% in the experiment listed under Homo sapiens; 1.94% in experiment [7]; 14.6% in [8]; -8.66% in experiment [9].
`Cc1nc(C2CCN(C(=O)c3cccnc3)CC2)c2sccn12`: the Percent Effect in experiment [1] was -1.59%; in [2], 1.35%; in experiment [3], 6.93%; in [4], 4.07%; in the experiment with Trypanosoma cruzi, 3.36%; in [5], 3.48%. The Percent Effect in experiment [6] is 7.8%; in the experiment listed under Homo sapiens, -15.3%; in experiment [7], 2.15%; in experiment [8], 6.49%; in experiment [9] it was -6.97%.
For `CN(C)CC1CN(c2cnc3ccccc3n2)CCO1` (stereo not given), the Percent Effect in experiment [1] was -0.138%; in experiment [2], 22.8%; in experiment [3], -4.08%; in [4], -7.06%; in the experiment with Trypanosoma cruzi it was 3.49%; in experiment [5], 6.84%. Besides, the Percent Effect is 12.7% in experiment [6]; 19.6% in the experiment filed under Homo sapiens; 7.39% in experiment [7]; 26.6% in experiment [8]; -5.98% in experiment [9].
Regarding `CN(Cc1cnn(C)c1)C(=O)c1ccc(=O)n(C)n1`, the Percent Effect in experiment [1] is -3.21%; in experiment [2] it was 7.89%; in experiment [3], 2.81%; in experiment [4], -2.3%; in the experiment with Trypanosoma cruzi, 5.16%; in [5], -5.92%. For the same molecule, the Percent Effect in experiment [6] is 12.9%; in the experiment listed under Homo sapiens, 9.62%; in [7], 6.38%; in [8], 10.4%; in experiment [9] it was -4.41%.
On to `Cn1cc(N2CC3(CCN(Cc4cccs4)CC3)OCC2=O)cn1`, for which the Percent Effect is -0.959% in experiment [1]; -2.74% in experiment [2]; -1.55% in experiment [3]; 15.7% in experiment [4]; 2.38% in the experiment on Trypanosoma cruzi; 3.19% in experiment [5]. For the same molecule, the Percent Effect in [6] was 3.68%; in the experiment filed under Homo sapiens, 2.59%; in [7], -14.6%; in [8], 8.64%; in experiment [9] it was -2.76%.
